Results from the supplement of paper PMC6555819.

Legend:
Assay in all cases: PBM binding z-score (relative to random genomic background probes); higher = stronger binding; sequences stand for … in GC…GCGATTGACAGCGTAGAATGAAGG
[1] = system: FXR:RXRa (NR concentration 270 nM, RXRa partner concentration 90 nM)
Summary of the method: (§1)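 Ligand-free nuclear receptor dimers were bound for 1 h to custom Agilent 4×180K protein-binding microarrays. Detection used antibodies against each partner (one per run). Binding z-scores rest on regression-normalized fluorescence, with random background probes as the reference.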

[2] = system: LXRa:RXRa (NR concentration 270 nM, RXRa partner concentration 90 nM)
Summary of the method: as §1

[3] = system: LXRa homodimer (NR concentration 270 nM)
Summary of the method: as §1

[4] = system: LXRb:RXRa (NR concentration 270 nM, RXRa partner concentration 90 nM)
Summary of the method: as §1

[5] = system: LXRb homodimer (NR concentration 270 nM)
Summary of the method: as §1

[6] = system: PPARa:RXRa (NR concentration 270 nM, RXRa partner concentration 90 nM)
Summary of the method: as §1

[7] = system: PPARg:RXRa (NR concentration 180 nM, RXRa partner concentration 90 nM)
Summary of the method: as §1

[8] = system: PPARg:RXRa 270nM:90nM, anti-RXR (NR concentration 270 nM, RXRa partner concentration 90 nM)
Summary of the method: as §1

[9] = system: PPARg:RXRa 30nM:10nM, anti-RXR (NR concentration 30 nM, RXRa partner concentration 10 nM)
Summary of the method: as §1

[10] = system: PPARg:RXRa 90nM:30nM, anti-RXR (NR concentration 90 nM, RXRa partner concentration 30 nM)
Summary of the method: as §1

[11] = system: PPARg:RXRa DBDmut IVT, anti-RXR (DBD mutation: RXRa K156A/R161A, NR concentration 270 nM, RXRa partner concentration 90 nM)
Summary of the method: as §1

[12] = system: PPARg:RXRa IVT, anti-PPARg (NR concentration 270 nM, RXRa partner concentration 90 nM)
Summary of the method: as §1

[13] = system: PPARg DBDmut:RXRa IVT, anti-PPARg (DBD mutation: PPARg1 K132A/R137A, NR concentration 270 nM, RXRa partner concentration 90 nM)
Summary of the method: as §1

[14] = system: PPARg DBDmut IVT, anti-PPARg (DBD mutation: PPARg1 K132A/R137A, NR concentration 270 nM)
Summary of the method: as §1

[15] = system: PPARg homodimer (NR concentration 180 nM)
Summary of the method: as §1

[16] = system: PXR:RXRa (NR concentration 270 nM, RXRa partner concentration 90 nM)
Summary of the method: as §1

[17] = system: PXR homodimer (NR concentration 270 nM)
Summary of the method: as §1

[18] = system: RARa:RXR (NR concentration 270 nM, RXRa partner concentration 90 nM)
Summary of the method: as §1

[19] = system: RARa homodimer (NR concentration 270 nM)
Summary of the method: as §1

[20] = system: RARb:RXRa (NR concentration 270 nM, RXRa partner concentration 90 nM)
Summary of the method: as §1

| Sequence | PBM binding z-score [1] | PBM binding z-score [2] | PBM binding z-score [3] | PBM binding z-score [4] | PBM binding z-score [5] | PBM binding z-score [6] | PBM binding z-score [7] | PBM binding z-score [8] | PBM binding z-score [9] | PBM binding z-score [10] | PBM binding z-score [11] | PBM binding z-score [12] | PBM binding z-score [13] | PBM binding z-score [14] | PBM binding z-score [15] | PBM binding z-score [16] | PBM binding z-score [17] | PBM binding z-score [18] | PBM binding z-score [19] | PBM binding z-score [20] |
| --- | --- | --- | --- | --- | --- | --- | --- | --- | --- | --- | --- | --- | --- | --- | --- | --- | --- | --- | --- | --- |
| ACAGACCGGTGATGAAGGTAACTCAGGCTATCAT | -0.208 | -0.192 | -0.177 | -0.283 | -0.429 | -0.318 | 0.549 | 0.0547 | -0.0977 | -0.129 | -0.264 | -0.316 | 0.0593 | 0.0893 | -0.0191 | -0.348 | -0.142 | -0.0159 | 0.27 | -0.139 |
| AGAACGAGGGCACGCTGAGTTGATACCAGAGTAG | 0.816 | 0.364 | -0.278 | 0.0367 | -0.613 | 1.76 | 2.2 | 1.8 | 0.433 | 1.03 | 4.16 | 3.75 | 0.259 | -0.00374 | 0.189 | 1.25 | 0.342 | 0.748 | -0.804 | 2.36 |
| CGAACTAGGTCAAGCACAGTGAATCTCCGCACGC | 4.1 | 2.35 | 0.195 | 1.67 | -0.136 | 4.74 | 7.62 | 6.72 | 4.49 | 6.09 | 8.33 | 8.4 | 5.79 | 3.74 | 2.82 | 1.18 | -0.61 | 2.31 | 0.512 | 3.98 |
| GCTTACGGGCCAAAGGTTATAGCATGAATAGAAT | 1.52 | 1.75 | -0.0531 | 2.24 | -0.287 | 4.59 | 8.48 | 7.11 | 6.58 | 7.83 | 1.06 | 3.69 | -0.252 | 0.373 | 0.626 | 2.27 | 0.0168 | 3.13 | 0.0801 | 1.81 |
| CTACCAAGGTGAACAAGGTCGTAGATTACTATTC | 1.44 | 1.27 | -0.0649 | 1.62 | -0.766 | 2.66 | 1.19 | 1.36 | 0.159 | 0.588 | 2.43 | 2.87 | 0.349 | 0.813 | 0.756 | 2.37 | 0.924 | 2.56 | 0.0983 | 2.17 |
| CCTAGTTGGTCAGGAGGTCACACACCGGATATGA | 3.73 | 3.67 | 2.08 | 3.3 | 0.83 | 4.11 | 3.41 | 3.95 | 1.75 | 3.27 | 1.79 | 3.68 | 0.499 | 0.258 | 3.9 | 4.41 | 1.41 | 4.76 | 2.91 | 3.82 |
| GGATATAGGTAATACAAGGTGAAAGTCCGATTGT | 1.08 | 2.72 | 0.722 | 1.12 | 0.202 | 2.58 | 2.63 | 2.51 | 0.801 | 1.87 | 5.48 | 5.34 | 1.29 | 1.44 | 1.17 | 1.02 | 0.527 | 2.01 | 1.8 | 0.806 |
| ATCGAAAGGTCGAAGGTGAGGATACCCACCCGAA | 4.08 | 3.68 | 0.155 | 2.73 | 0.724 | 4.69 | 4.61 | 5.07 | 2.25 | 4.11 | 0.202 | 2.45 | 0.792 | 0.619 | 1.6 | 3.14 | 0.0224 | 4.45 | 0.541 | 3.66 |
| ATATGTAGGTTACATCCGGGTCATTCAAGCTATG | 2.46 | 4.38 | 1.74 | 3.45 | 0.746 | 4.7 | 6.29 | 5.22 | 2.73 | 4.53 | 7.38 | 7.61 | 3.54 | 2.95 | 2.2 | 3.81 | 1.61 | 4.07 | 0.831 | 2.43 |
| TCCTGTAGATCAAGCAGGTTAAGAAAGCCTGAGT | 0.115 | 0.256 | -0.387 | 0.136 | -1.12 | 0.563 | -0.537 | 1.19 | 2.38 | 1.42 | 1.36 | -0.00456 | 0.0504 | -0.299 | -0.486 | 0.372 | 0.0191 | 0.301 | -0.136 | 0.0343 |
| TCGAGTAGGGTAGGGGCATTCAGAATGGCGTCGA | 0.264 | 0.12 | 0.0875 | 1.16 | 1.6 | 0.956 | 0.642 | 1.82 | 1.02 | 1.4 | 1.02 | 1.33 | -0.123 | 1.32 | 0.484 | 0.566 | 0.395 | 0.405 | 0.0821 | 0.666 |
| CGAACTAGGTCATCCAGTACAGTGAATACATTGA | 4.18 | 2.86 | 0.599 | 2.59 | 0.209 | 4.82 | 7.93 | 6.36 | 4.02 | 5.81 | 8.25 | 8.35 | 2.09 | 1.3 | 1.76 | 2.09 | 1.66 | 2.26 | 0.426 | 3.78 |
| ATCTTTAGGTAAGACTCAGTTCAGTGAAGAACGC | 0.459 | 0.502 | 0.392 | 0.259 | 0.931 | 0.478 | 0.122 | 0.267 | 0.146 | 0.0526 | 0.866 | 0.683 | 1.19 | 0.877 | 0.751 | 1.35 | 1.56 | 0.837 | 1.14 | 0.585 |
| CGTCAAAGTTCAAGGTAACGCAACAGAAAGCAGC | 6.65 | 5.28 | 2.35 | 3.52 | 1.08 | 4.51 | 4.65 | 5.25 | 2.32 | 4.14 | 0.947 | 2.53 | 0.438 | 0.38 | 3.41 | 4.06 | 3.14 | 3.59 | 1.14 | 5.15 |
